The panel holds about 79,000 compounds, 15% with a hit somewhere; the sample as a whole holds those more often. Rule as the data show it: active = growth inhibition above about 70%; inactive = the rest.
Columns and labels:
[1] = NCI Yeast Anticancer Drug Screen. Data for the rad50 strain (AID 155);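 also: 0% = growth of vehicle-only cultures of the same strain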; conditions: S. cerevisiae rad50 strain growth inhibition; at 50.0 µM; hits give high values
Outline: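 DNA repair mutant yeast, compound exposure, growth read-out; inhibition is taken relative to vehicle.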

[2] = NCI Yeast Anticancer Drug Screen. Data for the mec2-1 strain (AID 157); conditions: S. cerevisiae mec2-1 strain, at 50.0 µM, hits give high values
Outline: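 Compounds were applied to mec2-1 yeast cells. Their growth was then compared with that of vehicle-treated cultures to give growth inhibition.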

[3] = NCI Yeast Anticancer Drug Screen. Data for the sgs1 mgt1 strain (AID 161);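 also: 0% = growth of cultures given vehicle only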; conditions: S. cerevisiae sgs1 mgt1 strain, at 50.0 µM, hits give high values
Outline: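 Yeast cells carrying a defined DNA-repair defect were exposed to test compounds. Growth inhibition was measured relative to vehicle-treated controls.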

[4] = NCI Yeast Anticancer Drug Screen. Data for the cln2 rad14 strain (AID 165);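 also: 0% = growth equal to vehicle treated cultures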; conditions: S. cerevisiae cln2 rad14 strain, at 50.0 µM, hits give high values
Outline: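 Strain: cln2 rad14 yeast, altered in cell cycle control and DNA damage repair. Read-out: growth inhibition vs vehicle.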

[5] = NCI Yeast Anticancer Drug Screen. Data for the bub3 strain (AID 167); conditions: S. cerevisiae bub3 mutant strain, at 50.0 µM, hits give high values
Outline: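 In this screen, a yeast mutant lacking normal mitotic checkpoint function is challenged with compound. Relative growth versus vehicle gives the inhibition value.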

[6] = NCI Yeast Anticancer Drug Screen. Data for the mlh1 rad18 strain (AID 175); conditions: S. cerevisiae mlh1 rad18 strain growth inhibition; at 50.0 µM; hits give high values
Outline: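 A repair-deficient yeast strain is exposed to test compound, and growth is scored relative to vehicle-treated controls.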

Measured: growth inhibition

CCC(C)OC(=S)S.[Ag] (configuration not stated)
inactive: [1] 5.25% | [2] -7.2% | [3] 0.7% | [4] -9.4% | [5] -1.85% | [6] 10.7%

C=CCOC(=O)OCC=C
inactive: [1] 4% | [2] -8.55% | [3] 2% | [4] -3.7% | [5] 23.2% | [6] 3.1%

CC(C)(C)[Si](C)(C)OCCc1ccccc1C1CC2(S(=O)(=O)c3ccccc3)ON1CC2S(=O)(=O)c1ccccc1 (configuration not stated)
inactive: [1] 15.1% | [2] -1.7% | [3] -8.2% | [4] -12.6% | [5] 8.4% | [6] 21.4%

Cc1ccc(O)cc1C(=O)O
inactive: [1] -32% | [2] -14.7% | [3] -0.95% | [4] 8.05% | [5] -3.75% | [6] 5.4%

O=C(Oc1ccc2c(=O)cc(-c3ccccc3)oc2c1OC(=O)c1ccccc1)c1ccccc1
inactive: [1] 3% | [2] 7.6% | [3] -0.85% | [4] -3.15% | [5] -14.1% | [6] 3%

CSc1ccccc1N.[Cl][Cu][Cl]
inactive: [1] 28.8% | [2] 19.4% | [3] -2% | [4] 14.8% | [5] 28.1% | [6] 28.4%

CCCOC(=O)CCCCCC1CCCCC1
inactive: [1] 15.2% | [2] 6.1% | [3] -5.8% | [4] -33.1% | [5] -8.1% | [6] 8%

Cc1ccc(/C=C/C(=O)c2sc(C(N)=S)nc2C)cc1
inactive: [1] 35.9% | [2] 14.2% | [3] 8.15% | [4] 16.3% | [5] 11.2% | [6] 39%

[N-]=[N+]=NC1CC(n2cc(Cc3ccccc3)c(N)nc2=O)OC1CO (configuration not stated)
inactive: [1] -0.1% | [2] -10.6% | [3] 11.4% | [4] 2.95% | [5] 2.9% | [6] -7.05%

COC(=O)C1=C(C)NC(C)=C(C(=O)OC)C1c1cc2ccccc2n2nnnc12
inactive: [1] 26.7% | [2] 11.1% | [3] 31.2% | [4] -1.75% | [5] 7.5% | [6] 47.4%

Clc1ccc(-c2cc(-c3cc(-c4ccc(Cl)cc4Cl)n[nH]3)[nH]n2)c(Cl)c1
inactive: [1] 14.2% | [2] 1.75% | [3] -5.3% | [4] 20.6% | [5] 9.9% | [6] 8.55%

CC1=NN(C(=O)Cc2ccccc2)C(=O)/C1=C\c1ccc([N+](=O)[O-])cc1
inactive: [1] -38.2% | [2] -41.5% | [3] -52.4% | [4] -26.4% | [5] -55% | [6] -55.8%

COC(=O)CC/C=N/NC(N)=O
inactive: [1] 10.2% | [2] 4.5% | [3] 7.7% | [4] -17.8% | [5] 2.35% | [6] -4.05%

N#CC(C#N)=CN1CCCCC1
inactive: [1] -16.2% | [2] -4.65% | [3] -12.1% | [4] 17.6% | [5] -6.35% | [6] -17.8%

O=S(=O)(Nc1nc2ccccc2nc1N1CCCCCC1)c1ccccc1
inactive: [1] -7.25% | [2] -8.35% | [3] 20.5% | [4] 4.7% | [5] 7.65% | [6] -23.8%

CC(=O)Oc1ccc(-c2ccccc2)cc1C(=O)O
inactive: [1] 5.9% | [2] 1.55% | [3] 29.4% | [4] -15.7% | [5] 41.3% | [6] 11.6%

CCOC(=O)Nc1ccc(C(=O)OCC)cc1
inactive: [1] 29.8% | [2] -15.1% | [3] 7.85% | [4] 8.1% | [5] -16.3% | [6] 13.7%

CCOC(=O)NC(C)(C)CC(C)(C)C
inactive: [1] -0.6% | [2] -17.6% | [3] -4.7% | [4] 11.9% | [5] -18.6% | [6] 17.4%

FC(F)(F)c1nc2ccccc2[nH]1
inactive: [1] 16.9% | [2] -1.4% | [3] 9.55% | [4] 14.8% | [5] -1.65% | [6] 13.3%

CC(=O)NCCC1CN(C(=O)/C=C/I)c2ccccc21 (configuration not stated)
inactive: [1] -8.4% | [2] 30.4% | [3] 4.55% | [4] 37.7% | [5] 24.6% | [6] -17.4%

COC(=O)CCSSCCC(=O)OC
inactive: [1] 2.15% | [2] -13.1% | [3] -1.6% | [4] -6.15% | [5] -21.4% | [6] 24.9%

CCCc1c(N)nc(N)nc1N
inactive: [1] 3.4% | [2] 2.05% | [3] -5.7% | [4] -48.6% | [5] 7.4% | [6] -7.65%

O=Cc1cc(C=O)c2ccc(=O)[nH]c2n1
inactive: [1] 4.75% | [2] 0.5% | [3] -8.55% | [4] 0.65% | [5] -1.25% | [6] -3.5%

CNC(=O)Nc1ccc(OC)cc1OC
inactive: [1] 3% | [2] -6.2% | [3] -8.35% | [4] -66.5% | [5] 3.2% | [6] -18.6%

COC(=O)c1ccc(CSc2ccccc2NC(=S)Nc2cccc(C(F)(F)F)c2)o1
inactive: [1] -3.65% | [2] -20.2% | [3] -1.15% | [4] 4.65% | [5] -18.4% | [6] -7.6%

CC1(C)SC(N=C=Nc2ccccc2)CN1C=O (configuration not stated)
inactive: [1] 8.55% | [2] 1.85% | [3] -14.4% | [4] -10.1% | [5] 9.5% | [6] -0.4%

O=C1Nc2ccccc2C1=Nc1cccc2ncccc12
inactive: [1] 3.35% | [2] -7.75% | [3] -11.1% | [4] -4.5% | [5] 8.7% | [6] 15.4%

O=S(=O)(c1ccccc1)N1CCCCN(S(=O)(=O)c2ccccc2)COC1
inactive: [1] 5.25% | [2] -7.45% | [3] -1.65% | [4] -9.85% | [5] -7.45% | [6] -5.35%

NCCNCc1ccncc1
inactive: [1] -38% | [2] -41.5% | [3] -58.5% | [4] -11.3% | [5] -47.2% | [6] -27.2%

O=C(c1cccc([N+](=O)[O-])c1)N1CCCCC1
inactive: [1] 1.4% | [2] -11.8% | [3] 16.2% | [4] -17.1% | [5] 4.1% | [6] -5.05%

CC(=O)NNC(=O)c1ccc(Br)cc1
inactive: [1] 1.3% | [2] -16.4% | [3] 0.5% | [4] -3.2% | [5] 21.6% | [6] -1.05%

NC(=O)c1ccccc1C(=O)c1ccccc1
inactive: [1] -35% | [2] 1.85% | [3] -8.6% | [4] -20.1% | [5] -27.1% | [6] -10.3%

SC1c2cc(Cl)ccc2-c2c(Cl)cc(Cl)cc21 (configuration not stated)
inactive: [1] -2.7% | [2] 3.35% | [3] -6.05% | [4] 9.1% | [5] 10.6% | [6] -11.8%

COC(=O)C1=C2C3(O)CC4CC5C3CCC(C)N5C24C2CCC(O)C(OC)C2C1OC(=O)c1ccccc1 (configuration not stated)
inactive: [1] -34.6% | [2] -38.3% | [3] -20.9% | [4] -1.85% | [5] -30.4% | [6] 4.35%

CCOc1ccc(N=c2ccn3ccccc3c2)cc1
inactive: [1] -2.05% | [2] -10.3% | [3] -24.2% | [4] -24.4% | [5] 8.75% | [6] -28.5%

CC(=NCc1ccccc1)c1c(C)cc(=O)n(-c2ccccc2)c1O
inactive: [1] -12.8% | [2] -6.45% | [3] -6.15% | [4] -70.5% | [5] -24.8% | [6] -12%

NN1CC(=O)N(c2ccccc2)CC1=O
inactive: [1] 0.5% | [2] 4.45% | [3] -0.6% | [4] 42.8% | [5] -7.65% | [6] 4.7%

COc1cc(C(=O)Nc2ccc(N3CCCCC3)cc2)cc(OC)c1OC
inactive: [1] 25.1% | [2] 9.2% | [3] 38.4% | [4] -16.2% | [5] 14.6% | [6] 36.3%

CCCCCCCCCCCCS(=O)(=O)O (tested in a mixture with another compound)
inactive: [1] -5.1% | [2] -6% | [3] -9.05% | [4] -12.4% | [5] -22.5% | [6] -12.8%

OCC[N-]CC[N-]CCO.[Cl][Co][Cl]
inactive: [1] 27.8% | [2] 32.1% | [3] 32.7% | [4] 22.9% | [5] 36.6% | [6] 35.2%

COc1cc2cnc(-c3ccncc3)c(O)c2cc1OC
inactive: [1] 30.9% | [2] 40.6% | [3] 37.2% | [4] 1.9% | [5] 36.2% | [6] 28.6%

c1ccc(-c2cc3cc4c(cc3[nH]2)Oc2ccccc2O4)cc1
inactive: [1] 5.45% | [2] 14.4% | [3] 18.4% | [4] 10.8% | [5] 5.2% | [6] 3.1%

From PubChem BioAssay (NCI)
